# Experimental data published in PubChem BioAssay (NCATS).
# Results filed as inconclusive are left out. A number with no mark means an inactive call. The source made the active and inactive calls. Calls follow the shape of the dose curve; as a rule, active = well fitted inhibition curve with a large enough effect; inconclusive = small, poorly fitted or top-dose-only effect; inactive = flat fitted curve, though single readings scatter.
# Target: Voltage-gated inwardly rectifying potassium channel KCNH2 (Homo sapiens) (UniProt Q12809)
# Sequence (Q12809 whole entry, looked up): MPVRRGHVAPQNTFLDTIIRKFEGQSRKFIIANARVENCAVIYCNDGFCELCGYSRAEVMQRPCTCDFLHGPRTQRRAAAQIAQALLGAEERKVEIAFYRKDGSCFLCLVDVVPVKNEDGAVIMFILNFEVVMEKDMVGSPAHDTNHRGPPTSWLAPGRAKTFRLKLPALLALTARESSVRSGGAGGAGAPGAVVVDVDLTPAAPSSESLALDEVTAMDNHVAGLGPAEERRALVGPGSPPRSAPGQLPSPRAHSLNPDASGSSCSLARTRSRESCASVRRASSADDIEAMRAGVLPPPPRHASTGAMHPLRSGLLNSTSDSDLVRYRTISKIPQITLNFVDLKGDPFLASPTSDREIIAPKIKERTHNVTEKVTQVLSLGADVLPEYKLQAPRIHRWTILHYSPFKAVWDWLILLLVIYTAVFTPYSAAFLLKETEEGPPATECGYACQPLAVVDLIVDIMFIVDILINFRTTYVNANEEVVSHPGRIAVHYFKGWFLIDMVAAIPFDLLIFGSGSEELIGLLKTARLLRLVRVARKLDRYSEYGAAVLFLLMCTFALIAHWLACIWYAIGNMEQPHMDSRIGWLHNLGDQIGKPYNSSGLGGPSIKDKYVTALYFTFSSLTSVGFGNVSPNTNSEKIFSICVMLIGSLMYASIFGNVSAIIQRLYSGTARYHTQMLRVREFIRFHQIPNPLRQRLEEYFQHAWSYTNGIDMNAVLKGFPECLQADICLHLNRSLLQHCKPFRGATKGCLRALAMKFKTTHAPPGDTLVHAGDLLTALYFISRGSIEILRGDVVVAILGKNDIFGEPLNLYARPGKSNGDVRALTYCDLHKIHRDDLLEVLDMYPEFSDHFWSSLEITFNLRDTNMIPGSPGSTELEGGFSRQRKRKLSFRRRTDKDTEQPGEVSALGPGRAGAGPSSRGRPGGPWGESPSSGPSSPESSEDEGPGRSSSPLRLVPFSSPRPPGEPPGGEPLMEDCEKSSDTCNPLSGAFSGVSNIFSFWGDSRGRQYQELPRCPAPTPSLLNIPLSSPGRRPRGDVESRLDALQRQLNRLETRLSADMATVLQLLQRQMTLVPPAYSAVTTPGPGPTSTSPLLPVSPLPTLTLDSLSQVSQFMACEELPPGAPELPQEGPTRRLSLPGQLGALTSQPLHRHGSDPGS
# Assay: qHTS Assay for Small Molecule Inhibitors of the Human hERG Channel Activity (AID 588834);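 also: lower thallium flux fluorescence means stronger hERG block; nearly all actives have a fitted effect of over 50% in size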; as to activity change, negative = inhibition: top concentration of the series differs between compounds
# Conditions: U2OS BacMam hERG, FluxOR thallium flux fluorescence; series mostly up to 46.1 µM; activity change, negative = inhibition: at the top concentration
# Outline: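 Thallium serves as surrogate for K+ influx through BacMam-delivered hERG in U2OS cells. Compounds are added for about 10 minutes after dye loading; stimulation buffer then starts flux, monitored kinetically on FDSS.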
# % is scaled to controls: 0 for no effect and ±100 for the full control effect; potency is read from the fitted curve at half-maximal effect.
SMILES,"activity change, negative = inhibition",Potency
CC(O)[C@@H]1NC(=O)[C@H](Cc2ccccc2)NC(=O)[C@H](C(C)O)NC(=O)[C@H](CCCCN)NC(=O)[C@H](Cc2c[nH]c3ccccc23)NC(=O)[C@H](Cc2ccccc2)NC(=O)[C@H](Cc2ccccc2)NC(=O)[C@H](CC(N)=O)NC(=O)[C@H](CCCCN)NC(=O)[C@@H](NC(=O)CNC(=O)[C@H](C)N)CSSC[C@@H](C(=O)O)NC(=O)[C@H](CO)NC1=O (some centres not stated),15.5%,
COc1ccc2c(c1)N(C[C@H](C)CN(C)C)c1ccccc1S2,,8.91 µM (active)
CC(C)(C)c1ccc(CN2CCN(C(c3ccccc3)c3ccc(Cl)cc3)CC2)cc1 (configuration not stated),,2.82 µM (active)
CCOc1cc(-c2nccc3cc(OC)c(OC)cc23)cc(OCC)c1OCC,-1.16%,
CO[C@H]1C[C@H](O[C@@H]2/C(C)=C/C[C@@H]3C[C@@H](C[C@]4(CC[C@H](C)[C@@H](C5CCCCC5)O4)O3)OC(=O)[C@@H]3C=C(C)/C(=N/O)[C@H]4OC/C(=C\C=C\[C@@H]2C)[C@]43O)O[C@@H](C)[C@@H]1O,13.2%,
O=C(OC[C@H]1O[C@](O)(COC(=O)c2cccnc2)[C@@H](OC(=O)c2cccnc2)[C@@H]1OC(=O)c1cccnc1)c1cccnc1,-18.3%,
CC/C=C\C/C=C\C/C=C\C/C=C\C/C=C\C/C=C\CCC(=O)O,3.04%,
C[C@@H]1C[C@H]2[C@@H]3C[C@H](F)C4=CC(=O)C=C[C@]4(C)[C@@]3(Cl)[C@@H](O)C[C@]2(C)[C@H]1C(=O)COC(=O)C(C)(C)C,-2.65%,
CC[C@@H](C)[C@H](N)C(=O)O,17.3%,
NC(=O)C1c2ccccc2CCc2ccccc21,12.1%,
C=C1CC[C@H](O)CC1=C/C=C1\CCC[C@]2(C)[C@@H]([C@H](C)/C=C/[C@H](C)C(C)C)CC[C@@H]12,-9.25%,
Cn1c(=O)c2c(ncn2CCOC(=O)C(C)(C)Oc2ccc(Cl)cc2)n(C)c1=O,2.44%,
CCC(C)[C@@H](N)C(=O)O (some centres not stated),-12.1%,
CC[C@H](CC[C@@H](C)[C@H]1CC[C@H]2[C@@H]3CC=C4C[C@@H](O)CC[C@]4(C)[C@H]3CC[C@]12C)C(C)C,-0.0834%,
O=C(O)CC/C=C\CC[C@@H]1[C@@H](N2CCCCC2)[C@@H](O)C[C@@H]1OCc1ccc(-c2ccccc2)cc1,,0.501 µM (active)
Cn1c(O)c(N=NC(N)=S)c2ccccc21,10.2%,
C=CC[C@@H]1/C=C(\C)C[C@H](C)C[C@H](OC)[C@H]2O[C@@](O)(C(=O)C(=O)N3CCCC[C@H]3C(=O)O[C@H](/C(C)=C/[C@@H]3CC[C@@H](O)[C@H](OC)C3)[C@H](C)[C@@H](O)CC1=O)[C@H](C)C[C@@H]2OC,11.1%,
CC1(C)[C@H]2CC[C@]1(C)[C@H](O)C2,29%,
CCCCCCCCCCCCCC(=O)OCC(COP(=O)([O-])OCC[N+](C)(C)C)OC(=O)CCCCCCCCCCCCC (configuration not stated),3.87%,

SMILES,"activity change, negative = inhibition",Potency
CC(=O)[C@H]1CC[C@H]2[C@@H]3C=CC4=CC(=O)CC[C@@]4(C)[C@H]3CC[C@]12C,8.04% [at 20.6 µM],
CC(C)c1nc(N(C)S(C)(=O)=O)nc(-c2ccc(F)cc2)c1/C=C/C(O)CC(O)CC(=O)O (configuration not stated),,14.1 µM (active)
CC[C@H](C)[C@@H]1NC(=O)[C@H](Cc2ccc(O)cc2)NC(=O)[C@@H](N)CSSC[C@@H](C(=O)N2CCC[C@H]2C(=O)N[C@@H](CC(C)C)C(=O)NCC(N)=O)NC(=O)[C@H](CC(N)=O)NC(=O)[C@H](CCC(N)=O)NC1=O,22.5%,
O=C(O)c1ccc(NC2OC[C@@H](O)[C@H](O)[C@H]2O)cc1 (some centres not stated),7.99%,
CCc1cn([C@H]2C[C@H](O)[C@@H](CO)O2)c(=O)[nH]c1=O,3.36%,
CC(O)[C@H]1CC[C@H]2[C@@H]3CC[C@@H]4C[C@@H](O)CC[C@]4(C)[C@H]3CC[C@]12C (some centres not stated),-11.5%,
CC(C)CCCC(C)NC(C)C (configuration not stated),3.18%,
Cc1cc(C)c(NC(=O)C[C@H](CC(=O)O)c2cccc3ccccc23)c(C(=O)N2CCC3(CCCC3)CC2)c1,4.89%,
CC[C@H]1OC(=O)C[C@@H](O)[C@H](C)[C@@H](O[C@@H]2O[C@H](C)[C@@H](O[C@H]3C[C@@](C)(O)[C@@H](O)[C@H](C)O3)[C@H](N(C)C)[C@H]2O)[C@@H](CC=O)C[C@@H](C)C(=O)/C=C/C(C)=C/[C@@H]1CO[C@@H]1O[C@H](C)[C@@H](O)[C@@H](OC)[C@H]1OC,11.2%,
CNC(=O)OCc1cccc(COC(=O)NC)n1,30.9%,
Cc1cccc(C)c1NC(=O)NC1=CCCN1C,9.55%,
Cc1cc(-c2ccc(N=Nc3ccc4c(S(=O)(=O)O)cc(S(=O)(=O)O)c(N)c4c3O)c(C)c2)ccc1N=Nc1ccc2c(S(=O)(=O)O)cc(S(=O)(=O)O)c(N)c2c1O,34.4%,
O=C1/C(=C\c2cccs2)CCC/C1=C\c1cccs1,-17.2%,
CC(C)(C)c1ccc2c(S(=O)(=O)O)c(C(C)(C)C)ccc2c1,-7.25%,
CO[C@H]1C=CO[C@@]2(C)Oc3c(C)c(O)c4c(O)c(cc(O)c4c3C2=O)NC(=O)/C(C)=C\C=C/[C@H](C)[C@H](O)[C@@H](C)[C@@H](O)[C@@H](C)[C@H](OC(C)=O)[C@@H]1C,13.9%,
O=C1NC(=O)[C@H]2[C@@H]1[C@@H]1C=C[C@H]2C1,18.2%,
C=C1[C@@H]2CC[C@@H](C2)C1(C)C,19.6%,
CCN(CC)CCOC(=O)c1cccnc1,-0.675%,
